Many of the other results were omitted from the sample, so hits are more common in it than they were.
TbPYK inhibitor: inhibitors of Trypanosoma brucei pyruvate kinase. TbPYK enzyme, Kinase-Glo Plus ATP luminescence, 45 min. Potency, µM (series often up to 76.8 µM), without a hit: at the top dose activity, negative = inhibition, actives largely listed as inhibitors. hit rate 0.12% among 410,000; also: potency is read from the fitted curve at half-maximal effect; % is scaled to controls: 0 for no effect and ±100 for the full control effect; nearly all actives have a fitted effect of over 50% in size
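Luminescence from Kinase-Glo Plus, added after a 45-minute room-temperature reaction, served as the end-point read-out. The enzyme and substrate were preincubated with compound before ADP (130 uM final) initiated turnover. Concentration-effect curves came from normalized qHTS data.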
FBPA Giardia inh: Giardia lamblia aldolase inhibition; purified Giardia FBPA; Potency, µM (doses to about 59.6 µM), without a hit: at the highest dose activity, negative = inhibition, hits mostly inhibitors; hit rate 0.71% among 290,000; AID 2451; also: potency is read from the fitted curve at half-maximal effect; % is scaled to controls: 0 for no effect and ±100 for the full control effect; nearly all actives have a fitted effect of over 55% in size
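40 nM FBPA preincubated 10 min at RT with compound (up to 57.5 uM final), then substrate plus GAPDH/TPI/NAD/arsenate coupling and diaphorase/resazurin added. Fluorescence read after 20 min at RT, 525/598 nm.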
Cycloheximide cs: counter-screen for Shiga toxin inhibitors: cycloheximide protein synthesis inhibition. cell reporter, cycloheximide protein synthesis inhibition counterscreen. max response, %. hit rate 12% among 300,000. AID 2314; in the data active = max response mostly above about 13%, no sharp cut-off; inactive = mostly below about 14%; also: read at 38.3 µM for the half of the compounds with a filed dose; 0% is about no effect
LmPK inh: LmPK (Leishmania mexicana) enzyme inhibition. Q27686. purified LmPK, Kinase-Glo ATP luminescence, 1 h. Potency, µM (doses to about 57.5 µM), for the others: at the top dose activity change, negative = inhibition, usual class: inhibitors. hit rate 0.37% among 290,000; also: potency is read from the fitted curve at half-maximal effect; % is scaled to controls: 0 for no effect and ±100 for the full control effect
Target sequence (Q27686 whole entry, looked up): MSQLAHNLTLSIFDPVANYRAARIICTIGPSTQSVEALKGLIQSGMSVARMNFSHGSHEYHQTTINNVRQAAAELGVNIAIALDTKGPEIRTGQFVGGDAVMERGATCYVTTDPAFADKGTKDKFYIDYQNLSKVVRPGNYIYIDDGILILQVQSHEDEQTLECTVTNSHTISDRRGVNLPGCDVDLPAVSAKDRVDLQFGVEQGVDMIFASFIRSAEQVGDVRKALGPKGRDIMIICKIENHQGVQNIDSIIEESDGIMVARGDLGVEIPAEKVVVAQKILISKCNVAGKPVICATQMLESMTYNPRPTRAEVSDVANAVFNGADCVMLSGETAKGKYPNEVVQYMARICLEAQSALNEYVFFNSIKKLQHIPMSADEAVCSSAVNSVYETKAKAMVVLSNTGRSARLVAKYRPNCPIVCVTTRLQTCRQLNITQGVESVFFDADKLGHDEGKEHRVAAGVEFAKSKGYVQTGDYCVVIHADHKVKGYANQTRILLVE
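Purified LmPK (0.1 nM) converted ADP (0.1 mM) to ATP with PEP (0.5 mM) in imidazole buffer pH 7.2 with KCl and MgCl2, 1 h at room temperature. ATP was read by Kinase-Glo luminescence; data normalized to uninhibited and no-enzyme controls.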
Shiga toxin inh: Shiga toxin inhibition. Vero cells, Shiga toxin protein synthesis inhibition reporter. inhibition, % at 38.7 µM. hit rate 9.2% among 290,000. AID 2315; in the data active = inhibition mostly above about 28%, no sharp cut-off; inactive = mostly below about 43%; also: 0% is about no effect
Sm TGR block: S. mansoni TGR enzyme inhibition. hit rate 3% among 360,000. AID 485364. Potency, µM (top dose mostly 114 µM), without a hit: top-dose activity change, negative = inhibition, actives largely listed as inhibitors. Q962Y6. purified TGR, DTNB reduction, TNB absorbance 405 nm; also: potency is read from the fitted curve at half-maximal effect; % is scaled to controls: 0 for no effect and ±100 for the full control effect; nearly all actives have a fitted effect of over 60% in size
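TGR 20 nM + NADPH 100 uM (dispensed conc.), cpd preinc 15 min RT; start with NADPH (500 uM addition) then DTNB (15 mM addition). Kinetic TNB absorbance, 405 nm filter. Four-parameter Hill fit across titration.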
The depositor's hits bear a star; ? = inconclusive; / = not tested or not shown; [ ] = remark or other dose. Unless noted, calls follow the shape of the dose curve; as a rule, active = well fitted curve in the direction sought with a large enough effect; inconclusive = small, poorly fitted or top-dose-only effect, or another doubt; inactive = no such curve, though single readings can be large; an effect the other way counts as inactive or inconclusive.

SMILES	TbPYK inhibitor	FBPA Giardia inh	Cycloheximide cs	LmPK inh	Shiga toxin inh	Sm TGR block
Fc1ccc(F)c(C2=NNC(=Nc3ccccc3F)SC2)c1	-2.6%	-1.6%	130.2*	-9.4%	149.7*	6.3%
O=C(/C=C/c1ccccc1Cl)c1ccccc(=O)c1O	-9.9%	?	64.8*	-1.0%	88.9*	4.47µM*
CC1=C(C(=O)Nc2ccccc2C(=O)NCc2ccccc2)SCCO1	2.2%	/	4.9	0.1%	-2.3	12.0%
N[C@H](CCCP(=O)(O)O)C(=O)O	/	-3.7%	/	/	/	/
CCOc1cc(CNC(=O)c2cc(-c3ccc(Cl)s3)nc3ccccc23)ccc1OC	0.1%	/	/	/	/	43.4%
COc1ccc(NC(=O)c2cc(C3CC3)on2)c(OC)c1	2.4%	2.4%	32.9*	-3.2%	47.3*	2.8%
CCCCNC(=O)COC(=O)c1cc(F)c(F)cc1Cl	-3.4%	-2.4%	-2.0	1.4%	55.7	16.1%
Cc1ccc(C(=O)CSc2nnc(C)s2)cc1	0.0%	1.3%	52.7*	-6.8%	66.3*	3.4%
CCN(CC)CCOc1ccc(C=NNc2nc3c([nH]2)c(=O)n(C)c(=O)n3C)cc1	-8.7%	/	/	/	/	/
Cc1ccc(N=Nc2c(N)nn(-c3ccccc3)c2N)cc1	-0.5%	1.1%	63.5*	0.1%	90.9*	0.4%
CC1CC(C)CN(c2ncnc3c2cnn3C)C1 (stereo unspecified)	0.0%	-1.0%	-3.3	3.4%[11.5 µM]	16.9	21.6%
COCCOCCn1c(/C=C/c2ccccc2)nc2ccccc21	-6.9%	?	20.1*	14.1µM*	28.1	0.5%
C(=N\Nc1nccc(-c2cccnc2)n1)/c1ccccc1	-23.1%	0.2%	55.7*	-29.7%	88.6*	3.2%
CCOc1cc(/C=C2/C(=N)N3C=CSC3=NC2=O)ccc1OCCCOc1ccccc1C	1.1%	/	37.6*	3.5%	16.1	16.6%
O=C(NCCc1ccc(Cl)cc1)c1ccc2nc(Cc3ccccc3)oc2c1	1.4%	/	/	/	/	6.0%

Source: PubChem (National Center for Advancing Translational Sciences (NCATS))
